# Data taken from PubChem BioAssay (NCATS).
# Inconclusive results are not listed. A call without a number means that no potency is given here. The source made the active and inactive calls. Calls come from the whole dose curve; as a rule, active = well fitted cell-killing curve with a large enough effect; inconclusive = small, poorly fitted or top-dose-only effect, or effect the other way; inactive = flat fitted curve, though single readings scatter.
# Tested on: Tov-21-G
# Test: Primary qHTS to identify gynecologic anti-cancer compounds using libraries of approved drugs and bioactive compounds (AID 1345084); note: nearly all actives have a fitted effect of over 55% in size
# Details: Gynecologic cancer cell panel viability, ATPlite luminescence, 48 h; series mostly up to 57.5 µM
# In short: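 In this quantitative HTS, cell killing is estimated from loss of ATP-dependent luciferase light. Cells see five compound concentrations over a 48 h exposure.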
# Potency is the fitted concentration of half-maximal effect.
row,Structure (SMILES),Potency
1,Cc1cn2cc(C(=O)N(C)CCO)cc(N[C@@H]3CCOc4cccc(C)c43)c2n1,inactive
2,Cc1[nH]nc2ccc(-c3cncc(OC[C@@H](N)Cc4ccccc4)c3)cc12,2.82 µM (active)
3,Nc1ncnc2c1c(-c1cnc3[nH]ccc3c1)nn2C1CCCC1,6.31 µM (active)
4,CC(=O)SC[C@@H](C)C(=O)N1CCC[C@H]1C(=O)N[C@@H](Cc1ccccc1)C(=O)O,inactive
5,C[C@@H](Oc1cc(-c2cnn(C3CCNCC3)c2)cnc1N)c1c(Cl)ccc(F)c1Cl,14.1 µM (active)
6,Cc1ccc(C(N)=O)cc1Nc1nccc(-c2cn(C(C)C)c3cnccc23)n1,14.1 µM (active)
7,Cc1cn(-c2cc(NC(=O)c3ccc(C)c(Nc4nccc(-c5cccnc5)n4)c3)cc(C(F)(F)F)c2)cn1,inactive
8,O=C(c1ccc(Nc2nccc(-c3cc4ccccc4s3)n2)cc1)N1CCC(N2CCCC2)CC1,28.2 µM (active)
9,CN1CCC(CNc2ccc3ncc(-c4cccc(OC(F)(F)F)c4)n3n2)CC1,inactive
10,NC(=O)c1cccc2cn(-c3ccc([C@@H]4CCCNC4)cc3)nc12,inactive
11,CC(C)Nc1cc(C(F)(F)F)cc2nc(NC(=O)c3cccnc3)nn12,inactive
12,CCc1cc2c(cc1N1CCC(N3CCOCC3)CC1)C(C)(C)c1[nH]c3cc(C#N)ccc3c1C2=O,inactive
13,CN(C)CC(C)(C)CNc1nn2c(-c3ccccc3)nnc2cc1C1CCC1,inactive
14,CC(C)c1cc(-c2n[nH]c(=O)n2-c2ccc3c(ccn3C)c2)c(O)cc1O,0.282 µM (active)
15,COC(=O)C1=C(C)NC(C)=C(C(=O)OCCN2CCN(C(c3ccccc3)c3ccccc3)CC2)C1c1cccc([N+](=O)[O-])c1 (stereo unspecified),inactive
16,CC1(C)CC(=O)c2c(C(F)(F)F)nn(-c3ccc(C(N)=O)c(NC4CCC(OC(=O)CN)CC4)c3)c2C1 (stereo unspecified),0.355 µM (active)
17,CC(C)(O)CCc1ccc(OCc2cc(-c3cccc(OC(F)F)c3)c3ncccc3c2)cc1,inactive
18,Cc1c(C)n(Cc2ccc(-c3ccccc3C(=O)O)cc2)c2ccc(C(=O)N[C@@H](C)c3ccc([N+](=O)[O-])cc3)cc12,inactive
19,CS(=O)(=O)c1ccc(-c2cnc(N)c(C(=O)Nc3ccccc3)n2)cc1,8.91 µM (active)
20,Cc1ccc2nc(NC(=O)CSc3nc4c(c(=O)n3-c3ccccc3)SCC4)sc2c1,inactive
21,CNC(=O)c1c(F)cccc1Nc1nc(Nc2cc3c(cc2OC)CCN3C(=O)CN(C)C)nc2[nH]ccc12,inactive
